Records with an inconclusive call do not appear. A call without a number means that no potency is given here. The source made the active and inactive calls. Calls come from the whole dose curve; as a rule, active = well fitted inhibition curve with a large enough effect in the repeat runs; inconclusive = weak or mixed curves, or effect the other way; inactive = no such curve, though single readings can be large or run the other way.
target: Nuclear receptor subfamily 1 group I member 3 (Homo sapiens) (UniProt Q14994); assay: qHTS assay to identify small molecule antagonists of the constitutive androstane receptor (CAR) signaling pathway (AID 1224838); conditions: HepG2-CYP2B6-hCAR luciferase, CITCO-stimulated, 24 h; series mostly up to 92.4 µM;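 note: HepG2 cells stably expressing hCAR with CYP2B6 luciferase reporter stimulated by CITCO; nearly all actives have a fitted effect of over 40% in size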
Excerpt: U.S. Tox21 Program National Center for Advancing Translational Sciences [NCATS] NIH Chemical Genomics Center [NCGC] U.S. Environmental Protection Agency [EPA] National Institutes of Environmental Health Sciences [NIEHS] National Toxicology Program [NTP] U.S. Food and Drug Administration [FDA] Tox21 Assay Overview: The constitutive androstane receptor (CAR) is a nuclear receptor which regulates multiple drug metabolizing enzymes (DMEs) and transporters. Activating CAR will generally increase the transcription and subsequent translation of CYP2B6 and CYP3A4. These two DMEs represent about 50% of the drug metabolizing potential in the body. When CAR is deactivated, the metabolizing potential in the body will decrease, subsequently increasing the toxicity in the body or lowering the therapeutic potential of a pro-drug. Recently, there have also been studies performed indicating CARs role in energy metabolism and cancer therapy. Therefore, inhibiting CARs activity could have a potential effect on diabetes and cancer. Identifying environmental toxins and compounds which modulate CAR, through the use of the Tox21 10K compound collection, will be an important step in determining the toxicity and potential therapeutic effects these factors will have on the human body.
Tox21 Assay Protocol Summary: A double-stable (hCAR and CYP2B6-2.2kb) transfected cell line, derived from human hepatoma (HepG2) cells, was utilized for the duration of the quantitative high-throughput screens. The HepG2-CYP2B6-hCAR cells suspended in DMEM culture medium supplemented with 10% FBS, 5 ug/mL blasticidin, 0.5 mg/mL geneticin, 100 U/mL penicillin and 100 ug/mL streptomycin were dispensed at 2500 cells/4 uL/well in 1536-well white solid bottom plates using a Multidrop Combi. After the assay plates were incubated at 37 C/5% CO2 for 4 hrs, 23 nL of compounds at 15 concentrations (from 5-48 columns) or positive control (from 1 to 4 columns) were transferred to the assay plates using a Pintool station. One uL of CITCO, was added using a Flying Reagent Dispenser to generate a final concentration of 50 nM CITCO inside each well. After a 24 hr incubation period at 37 C/5% CO2, four uL of ONE-Glo reagent was added into the assay plates using a Flying Reagent Dispenser. After a 30 min incubation period at room temperature, the luminescence intensity in the assay plates was measured using a ViewLux plate reader.

Sequence of Nuclear receptor subfamily 1 group I member 3 (Homo sapiens) (Q14994 whole entry, looked up): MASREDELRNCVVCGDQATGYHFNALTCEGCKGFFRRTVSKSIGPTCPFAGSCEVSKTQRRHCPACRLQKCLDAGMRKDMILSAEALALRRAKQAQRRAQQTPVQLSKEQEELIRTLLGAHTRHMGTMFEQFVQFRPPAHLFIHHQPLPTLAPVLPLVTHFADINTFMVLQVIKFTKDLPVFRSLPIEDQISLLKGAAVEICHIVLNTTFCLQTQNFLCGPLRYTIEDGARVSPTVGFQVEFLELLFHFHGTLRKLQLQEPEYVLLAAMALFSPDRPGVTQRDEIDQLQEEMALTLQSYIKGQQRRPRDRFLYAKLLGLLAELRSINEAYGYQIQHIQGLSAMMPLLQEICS

| Compound | Potency |
| --- | --- |
| O=[N+]([O-])c1ccc(Oc2ccc([N+](=O)[O-])cc2)cc1 | inactive |
| Cc1nccn1CC1CCc2c(c3ccccc3n2C)C1=O (stereo not given) | inactive |
| CC(C)c1cccc(O)c1 | inactive |
| CCCCCCOC(=O)c1ccccc1O | inactive |
| Cc1ccc(Nc2ccc(O)c3c2C(=O)c2ccccc2C3=O)cc1 | inactive |
| COC(=O)c1ccc(C(=O)OC)c(C(=O)OC)c1 | inactive |
| CCN1CCCC1CNC(=O)c1cc(S(N)(=O)=O)ccc1OC (stereo not given) | inactive |
| Cc1c(F)cc2c(=O)c(C(=O)O)cn3c2c1CCC3C (stereo not given) | inactive |
| CCCCCCCCCCCCI | inactive |
| CCCCc1ccc(N)cc1 | inactive |
| COCCOC(=O)CC#N | inactive |
| COC(=O)[C@H]1[C@H]2C[C@@H]3c4[nH]c5cc(OC)ccc5c4CCN3C[C@H]2C[C@@H](OC(=O)COc2ccc(OC)cc2)[C@@H]1OC | inactive |
| CC(C)c1cccc(C(C)C)c1N | inactive |
| O=C(O)c1ccccc1S | inactive |
| C/C=C1\C(=O)C[C@H]2[C@@H]3CCC4=CC(=O)CC[C@]4(C)[C@H]3CC[C@]12C | inactive |
| N#CCN(CC#N)CCN(CC#N)CC#N | inactive |
| Cc1ccc(N)cc1[N+](=O)[O-] | inactive |
| CCCCCCCCCCC1CO1 (stereo not given) | inactive |
| O=Cc1ccccc1[N+](=O)[O-] | inactive |
| CCCC(C)CO (stereo not given) | inactive |

| Compound | Potency |
| --- | --- |
| CC(C)(C)N(CCO)CCO | inactive |
| CCO[Si](C)(OCC)OCC | inactive |
| O=c1[nH]c2ccccc2c(=O)n1CCCl | inactive |
| CC(C)(O)c1ccccc1 | inactive |
| NC(=O)CCCCC1CCSS1 (stereo not given) | inactive |
| CCCCCN(CCCCC)C(=O)C(CCC(=O)O)NC(=O)c1ccc(Cl)c(Cl)c1 (stereo not given) | inactive |
| CC1=CC(C)C(C=O)C(C)C1 (stereo not given) | inactive |
| CO[Si](CCCNCCC[Si](OC)(OC)OC)(OC)OC | inactive |
| Cn1cnc2c(=O)[nH]c(N)nc21 | inactive |
| [O-][N+](=Nc1ccccc1)c1ccccc1 | inactive |
| CCCCCCCCCCCCCCCCCCOCC(O)CO (stereo not given) | inactive |
| C#CC(C)(O)CC(C)C (stereo not given) | inactive |
| CCCOc1ccccc1-c1nc2n[nH]nc2c(=O)[nH]1 | inactive |
| CCCC(=O)O[C@]1(C(=O)CCl)[C@@H](C)C[C@H]2[C@@H]3CCC4=CC(=O)C=C[C@]4(C)[C@@]3(F)C(=O)C[C@@]21C | inactive |
| CN(C)CCOC(c1ccc(Cl)cc1)c1ccccn1 (stereo not given) | inactive |
| CCN1CCN(c2cc3c(cc2F)c(=O)c(C(=O)O)cn3C2CC2)CC1 | inactive |
| CN(C)CCn1nnnc1SCC1=C(C(=O)O)N2C(=O)[C@@H](NC(=O)Cc3csc(N)n3)[C@H]2SC1 | inactive |
| C=C(C)C(=O)NCCC[N+](C)(C)C | inactive |
| O=c1[nH]c(=O)n([C@H]2O[C@H](CO)[C@@H](O)[C@@H]2O)cc1/C=C\Br | inactive |
| COc1ccc(N=[N+]([O-])c2ccc(OC)cc2)cc1 | inactive |
